# Measured values as given in the supplement of paper PMC9135407.
# “And” between values parts separate entries of the source, which are not always exact repeats. Equal values may be shown once. Where a name gives a salt, the structure may show the parent alone. About 620 (11%) of roughly 5,800 compounds showed activity. The full list was thinned out, with actives kept by preference. A number with no mark means an inactive call.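 Rule for the calls: active = score above a cut-off or among the top three wells of a plate; in these data no inactive exceeds 0.85.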
# Tested on: primary human hepatic stellate cells (donor 1)
# Experiment: scaled lipid accumulation score (0 = DMSO-like, 1 = nortriptyline-like); higher = stronger HSC inactivation (lipid re-accumulation), active = hit call of the paper
# Settings: 48 h
# [1] = library stock concentration: 3.33 mM
# [2] = library stock concentration: 10 mM
# [3] = library stock concentration: 1 mM
# [4] = library stock concentration: 400 uM
# [5] = library stock concentration: 2 mM
# [6] = library stock concentration: 80 uM
smiles,measurement,setting,value
CCCCC(F)(F)[C@@]1(O)CC[C@H]2[C@@H](CC(=O)[C@@H]2CCCCCCC(=O)O)O1 [Lubiprostone],scaled lipid accumulation score,[1],≤ 0
same,scaled lipid accumulation score,[2],≤ 0
CCCCC/C=C\C/C=C\CCCCCCCC(=O)OCC(O)CO (stereo unspecified) [1-Linoleoyl Glycerol],scaled lipid accumulation score,[3],≤ 0
C=C1C[C@H](O)[C@H](C/C=C\CCCC(=O)O)[C@H]1/C=C/[C@@H](O)CCCCC [11-deoxy-11-methylene Prostaglandin D2],scaled lipid accumulation score,[3],≤ 0
CCC(C)C(COC(Cc1ccccc1)C(=O)NC(CCS(C)(=O)=O)C(=O)OC(C)C)NCC(N)CS (stereo unspecified),scaled lipid accumulation score,library stock concentration: 7.9 mM,0.195
CC(C)(C)CC(C)(C)c1cc(Cc2cc(C(C)(C)CC(C)(C)C)cc(-n3nc4ccccc4n3)c2O)c(O)c(-n2nc3ccccc3n2)c1,scaled lipid accumulation score,[2],≤ 0
CCCCC[C@@H](O)[C@H]1C(=O)O[C@H](C)[C@@H](O)/C=C/C=C/C=C/C=C/C=C(\C)[C@@H](O)C[C@H](O)C[C@H](O)C[C@H](O)C[C@H](O)C[C@H](O)C[C@@H]1O [Filipin III],scaled lipid accumulation score,[3],0.021
CCCCC[C@@H](O)[C@H]1C(=O)O[C@H](C)[C@@H](O)/C=C/C=C/C=C/C=C/C=C(\C)[C@@H](O)C[C@H](O)C[C@H](O)C[C@H](O)C[C@H](O)C[C@H](O)C[C@@H]1O [Filipin],scaled lipid accumulation score,library stock concentration: 3.1 mM,0.029
COc1ccc2c(c1)c(CC(=O)SC[C@H](NC(C)=O)C(=O)OCCCCO[N+](=O)[O-])c(C)n2C(=O)c1ccc(Cl)cc1 [NO-Indomethacin],scaled lipid accumulation score,[3],≤ 0
C[C@@H]1C[C@H]2[C@@H]3CCC4=CC(=O)C=C[C@]4(C)[C@@]3(Cl)[C@@H](O)C[C@]2(C)[C@@]1(OC(=O)c1ccco1)C(=O)CCl [Mometasone furoate],scaled lipid accumulation score,,0.136
same,scaled lipid accumulation score,[1],0.086
same,scaled lipid accumulation score,[2],0.519
COc1cc(Nc2c(C#N)cnc3cc(OCCCN4CCN(C)CC4)c(OC)cc23)c(Cl)cc1Cl [Bosutinib (SKI-606) (0.4 mM)],scaled lipid accumulation score,[4],≤ -0.005
CCN1CCC(n2cc(CNc3cc(Cl)c4ncc(C#N)c(Nc5ccc(F)c(Cl)c5)c4c3)nn2)CC1 [listing 1 of 2 here],scaled lipid accumulation score,[2],1.15 (active)
COc1cc(Nc2c(C#N)cnc3cc(OCCCN4CCN(C)CC4)c(OC)cc23)c(Cl)cc1Cl [Bosutinib (SKI-606) (2 mM)],scaled lipid accumulation score,[5],0.096
COc1cc(Nc2c(C#N)cnc3cc(OCCCN4CCN(C)CC4)c(OC)cc23)c(Cl)cc1Cl [Bosutinib (SKI-606)],scaled lipid accumulation score,[1],0.374
same,scaled lipid accumulation score,[2],0.395
CCN1CCC(n2cc(CNc3cc(Cl)c4ncc(C#N)c(Nc5ccc(F)c(Cl)c5)c4c3)nn2)CC1 [listing 2 of 2 here],scaled lipid accumulation score,[6],≤ -0.009
same,scaled lipid accumulation score,[4],≤ -0.009
same,scaled lipid accumulation score,[5],≤ -0.009
COc1cc(Nc2c(C#N)cnc3cc(OCCCN4CCN(C)CC4)c(OC)cc23)c(Cl)cc1Cl [Bosutinib (SKI-606) (10 mM)],scaled lipid accumulation score,[2],0.388
COc1cc(Nc2c(C#N)cnc3cc(OCCCN4CCN(C)CC4)c(OC)cc23)c(Cl)cc1Cl [Bosutinib],scaled lipid accumulation score,[6],≤ -0.016
same,scaled lipid accumulation score,[4],≤ -0.016
same,scaled lipid accumulation score,[5],≤ -0.016
same,scaled lipid accumulation score,[2],≤ -0.016
CC(C)c1ccccc1S(=O)(=O)c1cc(N)c2ncccc2c1[N+](=O)[O-],scaled lipid accumulation score,[2],0.26
CC(C(=O)O)c1ccc(C(=O)c2cccs2)cc1 (stereo unspecified) [Suprofen],scaled lipid accumulation score,,≤ 0
same,scaled lipid accumulation score,[1],≤ 0
same,scaled lipid accumulation score,library stock concentration: 7.7 mM,≤ 0
same,scaled lipid accumulation score,[2],0.024 and ≤ 0
CC(C)c1ccc(C(=O)c2cccs2)c(SCCCCCCCCN(C)C)n1.O=C(O)C(=O)O,scaled lipid accumulation score,[2],1.24 (active)
O=C(O)COc1ccc(C(=O)c2cccs2)c(Cl)c1Cl [Tienilic Acid],scaled lipid accumulation score,[3],≤ 0
CC12CCC(CC1=O)C2(C)C (stereo unspecified) [Camphor (1r)],scaled lipid accumulation score,library stock concentration: 13.1 mM,≤ -0.001
CO[C@H]1O[C@@H]2O[C@@]3(C)CC[C@H]4[C@H](C)CC[C@@H]([C@H]1C)[C@@]24OO3 [Artemether],scaled lipid accumulation score,[1],≤ 0
same,scaled lipid accumulation score,[2],≤ 0 and 0.024
CO[C@H]1O[C@@H]2O[C@@]3(C)CC[C@H]4[C@H](C)CC[C@@H]([C@H]1C)[C@@]24OO3,scaled lipid accumulation score,[2],≤ 0
CN1CC[C@@H](c2c(O)cc(O)c3c(=O)cc(-c4ccccc4Cl)oc23)[C@@H]1CO,scaled lipid accumulation score,[1],≤ -0.009
same,scaled lipid accumulation score,[2],0.465
CN1CCN(S(=O)(=O)c2ccc(-c3cnc(N)c(C(=O)Nc4cccnc4)n3)cc2)CC1 [listing 1 of 2 here],scaled lipid accumulation score,[2],1.02 (active)
CN1CCN(S(=O)(=O)c2ccc(-c3cnc(N)c(C(=O)Nc4cccnc4)n3)cc2)CC1 [listing 2 of 2 here],scaled lipid accumulation score,[1],0.821
CS(=O)(=O)c1ccc(-c2cnc(N)c(C(=O)Nc3ccccc3)n2)cc1 [listing 1 of 2 here],scaled lipid accumulation score,[6],0.017
same,scaled lipid accumulation score,[4],≤ 0
same,scaled lipid accumulation score,[5],≤ 0
same,scaled lipid accumulation score,[1],0.225
same,scaled lipid accumulation score,[2],0.489
CS(=O)(=O)c1ccc(C(=O)Nc2ccc(Cl)c(-c3ccccn3)c2)c(Cl)c1 [Vismodegib (GDC-0449)],scaled lipid accumulation score,[1],0.002
same,scaled lipid accumulation score,[2],≤ 0
CS(=O)(=O)c1ccc(-c2cnc(N)c(C(=O)Nc3ccccc3)n2)cc1 [listing 2 of 2 here],scaled lipid accumulation score,[2],0.907 (active)
CN(C)c1nc(N)c(C(=O)Nc2cccnc2)nc1Cl [ACDPP hydrochloride],scaled lipid accumulation score,[2],≤ -0.001
Cl.O=C([O-])c1ccc(-c2c3nc(c(-c4ccc(C(=O)O)cc4)c4nc(c(-c5ccc(C(=O)O)cc5)c5ccc([nH]5)c(-c5ccc(C(=O)[O-])cc5)c5ccc2[n-]5)C=C4)C=C3)cc1.[Mn+3] [MnTBAP chloride],scaled lipid accumulation score,library stock concentration: 5.7 mM,≤ -0.012
Cc1cn([C@H]2O[C@@H](CO)[C@H](O)[C@H]2F)c(=O)[nH]c1=O [Clevudine],scaled lipid accumulation score,[1],≤ 0
same,scaled lipid accumulation score,[2],≤ 0
O=C(CCC/C=C\C[C@H]1C(=O)C[C@@H](O)C1/C=C/[C@@H](O)CCc1ccccc1)NC(CO)CO (stereo partly specified) [17-phenyl trinor Prostaglandin E2 serinol amide],scaled lipid accumulation score,[3],≤ 0
NC(=O)N[C@@H](CCC(=O)O)C(=O)O,scaled lipid accumulation score,[2],≤ 0
O=C(Oc1cc(S(=O)(=O)c2ccccc2)ccc1[N+](=O)[O-])c1ccc(Cl)cc1,scaled lipid accumulation score,[1],≤ -0.009
same,scaled lipid accumulation score,[2],≤ 0
